Test [1] in a line: qHTS assay to identify small molecule antagonists of the thyroid receptor (TR) signaling pathway (AID 743065). Note: nearly all actives have a fitted effect of over 55% in size. Note: potency is the fitted concentration of half-maximal effect. In outline: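 GH3.TRE-Luc rat pituitary cells (two TREs driving luciferase) were dosed with compound, then stimulated with 1 nM T3 (final) for 23.5 h at 37 C. ONE-Glo luminescence was the read-out, with CellTiter-Fluor fluorescence as the cytotoxicity counter-screen.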

Test [2] relates to thyroid hormone receptor (rat, GH3 cells). The test is described as follows: qHTS assay to identify small molecule agonists of the thyroid receptor (TR) signaling pathway (AID 743066; calls by dose curve). (In qHTS, concentration-response curves come from the screen itself.)
Test [3] has as its target Estrogen receptor (Homo sapiens) (UniProt P03372). The test is described as follows: qHTS assay to identify small molecule antagonists of the estrogen receptor alpha (ER-alpha) signaling pathway (AID 743069; active = well fitted curve in the direction sought with a large enough effect in the signal ratio in the repeat runs, not every such curve was filed as active; inconclusive = weak or mixed curves, or effect the other way; inactive = no such curve, though single readings can be large or run the other way; the % refers to the signal ratio). A digest of the protocol:
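Beta-lactamase FRET fluorescence is read after 2 hr at room temperature with LiveBLAzer B/G substrate. Before that, ER-alpha-bla HEK293 cells sit 4 hr after plating, then receive compound plus 17beta-estradiol and incubate 18 hr at 37C.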

Test [4] is described as follows: qHTS assay to identify small molecule antagonists of the estrogen receptor alpha (ER-alpha) signaling pathway - cell viability counter screen (AID 743074; calls by dose curve;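 note: HEK293 cells carrying ER-alpha-UAS-bla reporter stimulated with 17beta-estradiol; nearly all actives have a fitted effect of over 45% in size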; note: potency is the fitted concentration of half-maximal effect).
The target of test [5] is Estrogen receptor (Homo sapiens) (UniProt P03372). Briefly: qHTS assay to identify small molecule agonists of the estrogen receptor alpha (ER-alpha) signaling pathway (AID 743075; calls by dose curve;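 note: HEK293 GripTite cells with ER-alpha and UAS-driven beta-lactamase reporter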; note: potency is the fitted concentration of half-maximal effect).
Chain of Estrogen receptor (Homo sapiens) (P03372 whole entry, looked up): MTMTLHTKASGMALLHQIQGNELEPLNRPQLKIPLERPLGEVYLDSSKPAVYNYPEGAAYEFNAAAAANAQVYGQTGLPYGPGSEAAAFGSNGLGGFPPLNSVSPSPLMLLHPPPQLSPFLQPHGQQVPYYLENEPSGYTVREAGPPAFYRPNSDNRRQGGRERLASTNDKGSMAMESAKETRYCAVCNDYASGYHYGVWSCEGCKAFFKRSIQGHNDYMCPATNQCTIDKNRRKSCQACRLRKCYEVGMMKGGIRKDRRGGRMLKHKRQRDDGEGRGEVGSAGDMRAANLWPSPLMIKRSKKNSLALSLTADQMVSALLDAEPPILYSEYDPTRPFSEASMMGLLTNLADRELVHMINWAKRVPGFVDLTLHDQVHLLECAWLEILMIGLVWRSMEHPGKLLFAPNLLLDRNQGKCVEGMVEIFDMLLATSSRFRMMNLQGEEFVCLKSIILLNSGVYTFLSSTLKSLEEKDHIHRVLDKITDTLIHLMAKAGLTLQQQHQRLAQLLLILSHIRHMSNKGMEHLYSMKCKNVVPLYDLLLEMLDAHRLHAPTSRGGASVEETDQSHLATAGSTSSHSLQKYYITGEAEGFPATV
For test [6] the target is unchanged. The test is described as follows: qHTS assay to identify small molecule agonists of the estrogen receptor alpha (ER-alpha) signaling pathway using the BG1 cell line (AID 743079). Note: nearly all actives have a fitted effect of over 20% in size. Note: potency is the fitted concentration of half-maximal effect.
The nature of test [7]: qHTS assay to identify small molecule antagonists of the estrogen receptor alpha (ER-alpha) signaling pathway using the BG1 cell line (AID 743080; calls by dose curve;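 note: BG1 cells stimulated with 17beta-estradiol alongside compound; nearly all actives have a fitted effect of over 25% in size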; note: potency is the fitted concentration of half-maximal effect). In outline: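 Luminescence from a 4×ERE-luciferase reporter in BG1-Luc-4E2 cells served as read-out. Cells, pre-cultured 5 days in stripped-serum phenol-red-free medium, were exposed to compound with 17beta-estradiol co-stimulation for 21.5 h at 37 C.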

The nature of test [8]: qHTS assay to identify small molecule antagonists of the estrogen receptor alpha (ER-alpha) signaling pathway using the BG1 cell line - cell viability counter screen (AID 743081).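 Note: compound given together with 17beta-estradiol as the ER stimulus; series mostly up to about 70 µM; nearly all actives have a fitted effect of over 45% in size.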
Test [9] addresses Aromatase (Homo sapiens) (UniProt P11511). The test is described as follows: qHTS assay to identify aromatase inhibitors (AID 743083). Note: nearly all actives have a fitted effect of over 55% in size. Note: potency is the fitted concentration of half-maximal effect.
The nature of test [10]: qHTS assay to identify aromatase inhibitors - cell viability counter screen (AID 743084).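 Note: cells stimulated with testosterone during compound exposure; nearly all actives have a fitted effect of over 55% in size.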
Test [11] has as its target Aryl hydrocarbon receptor (Homo sapiens) (UniProt P35869). The test is described as follows: qHTS assay to identify small molecule that activate the aryl hydrocarbon receptor (AhR) signaling pathway (AID 743085).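 Note: HG2L7.5c1 human HepG2 liver cells with stably integrated DRE-driven firefly reporter; series mostly up to about 70 µM; nearly all actives have a fitted effect of over 15% in size.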 In outline:
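A multiplexed format paired cell viability (CellTiter-Fluor fluorescence) with AhR-dependent luciferase output (ONE-Glo luminescence) in the same wells of HepG2 DRE-luc cells after 24 h compound exposure at 37C.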

The nature of test [12]: qHTS assay to identify small molecule that activate the aryl hydrocarbon receptor (AhR) signaling pathway - cell viability counter screen (AID 743086).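 Note: HepG2 liver cells carrying the AhR DRE luciferase reporter; series mostly up to about 70 µM; nearly all actives have a fitted effect of over 45% in size.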 A digest of the protocol:
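HepG2-AhR-luc (HG2L7.5c1) cells, 4000/well, treated 24 h at 37 C with compound; viability measured as CellTiter-Fluor fluorescence after 30 min in the same wells as the luciferase read.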

For test [13], the target named is Peroxisome proliferator-activated receptor gamma (Homo sapiens) (UniProt P37231). Briefly: qHTS assay to identify small molecule agonists of the peroxisome proliferator-activated receptor gamma (PPARg) signaling pathway (AID 743094; active = well fitted activation curve with a large enough effect in the signal ratio in the repeat runs, not every such curve was filed as active; inconclusive = weak or mixed curves, or effect the other way; inactive = no such curve, though single readings can be large or run the other way; the % refers to the signal ratio). A digest of the protocol:
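Fluorescence-based beta-lactamase readout in HEK293H PPARg UAS-bla cells after 17 h compound exposure (37C) and 1 h B/G FRET substrate incubation at room temperature.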

Test [14] in a line: qHTS assay to identify small molecule antagonists of the peroxisome proliferator-activated receptor gamma (PPARg) signaling pathway - cell viability counter screen (AID 743194). Note: nearly all actives have a fitted effect of over 55% in size. Note: potency is the fitted concentration of half-maximal effect. A digest of the protocol:
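Cytotoxicity counter screen in PPARg-bla HEK293H cells, same wells as reporter assay. Compounds plus 50 nM rosiglitazone (final) for 17 h at 37 C, then viability read by CellTiter-Glo luminescence.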

Test [15] in a line: qHTS assay for small molecule agonists of the antioxidant response element (ARE) signaling pathway - cell viability counter screen (AID 743203; calls by dose curve; note: nearly all actives have a fitted effect of over 55% in size; note: potency is the fitted concentration of half-maximal effect). In outline: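 Parallel cytotoxicity read-out for the ARE-bla screen: HepG2 reporter cells, 16 hrs with compounds, then CellTiter-Glo luminescence.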
Test [16] can be described thus: qHTS assay for small molecule activators of the heat shock response signaling pathway (AID 743210; active = well fitted activation curve with a large enough effect in the signal ratio in the repeat runs, with a control signal flat, not every such curve was filed as active; inconclusive = weak or mixed curves; the % refers to the signal ratio;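 note: HeLa cells with beta-lactamase reporter driven by heat shock elements; series mostly up to about 63 µM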). In outline:
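Beta-lactamase reporter read-out: FRET substrate fluorescence after 2.5 h at RT, following 5 h compound treatment at 37 C of HeLa cells carrying HSE-driven bla reporter; quantitative HTS format.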

Test [17] is described as follows: qHTS assay to identify small molecule agonists of the peroxisome proliferator-activated receptor delta (PPARd) signaling pathway - cell viability counter screen (AID 743211). Note: nearly all actives have a fitted effect of over 55% in size. Note: potency is the fitted concentration of half-maximal effect. A digest of the protocol: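 Tox21 library compounds, delivered in DMSO, were incubated 17 h with PPARd-bla HEK293H cells; cytotoxicity was taken from CellTiter-Glo luminescence read 30 min after reagent addition.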

The target in test [18] is Peroxisome proliferator-activated receptor gamma (Homo sapiens) (UniProt P37231). Briefly: qHTS assay to identify small molecule antagonists of the peroxisome proliferator-activated receptor gamma (PPARg) signaling pathway (AID 743191; calls by dose curve; note: nearly all actives have a fitted effect of over 30% in size; note: potency is the fitted concentration of half-maximal effect). A digest of the protocol:
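GeneBLAzer PPARg UAS-bla HEK293H cells, 5 h post-plating, exposed to compounds 17 h at 37C. LiveBLAzer B/G FRET substrate added for 1 h at room temperature; beta-lactamase reporter read by fluorescence intensity.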

Test [19] in a line: qHTS assay for small molecule agonists of the antioxidant response element (ARE) signaling pathway (AID 743202; active = well fitted activation curve with a large enough effect in the signal ratio in the repeat runs, not every such curve was filed as active; inconclusive = weak or mixed curves, or effect the other way; inactive = no such curve, though single readings can be large or run the other way; the % refers to the signal ratio). A digest of the protocol:
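HepG2 ARE-bla reporter line, 2,000 cells/well; 5 h preincubation 37 C/5% CO2; compound (DMSO) 16 h 37 C; B/G FRET substrate 2 h RT; fluorescence intensity.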

A short description of test [20]: qHTS assay for small molecule activators of the heat shock response signaling pathway - cell viability counter screen (AID 743209). Note: nearly all actives have a fitted effect of over 50% in size. Note: potency is the fitted concentration of half-maximal effect. In outline: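 To flag cytotoxic compounds, HSE-bla HeLa cells plated at 1500 cells/well were dosed for 5 h at 37 C, followed by the reporter FRET read and then CellTiter-Glo, with luminescence recorded 30 min after reagent addition.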

Where “and” joins values, the source holds several entries; their conditions need not be identical. Equal entries are not always repeated. Some compounds were tested as several samples or in several runs, with calls that do not always agree. Calls of active or inactive are those of the source. Unless noted, calls come from the whole dose curve; as a rule, active = well fitted curve in the direction sought with a large enough effect in the repeat runs; inconclusive = weak or mixed curves; inactive = no such curve, though single readings can be large; an effect the other way counts as inactive or inconclusive.

Chain of Peroxisome proliferator-activated receptor gamma (Homo sapiens) (P37231 whole entry, looked up): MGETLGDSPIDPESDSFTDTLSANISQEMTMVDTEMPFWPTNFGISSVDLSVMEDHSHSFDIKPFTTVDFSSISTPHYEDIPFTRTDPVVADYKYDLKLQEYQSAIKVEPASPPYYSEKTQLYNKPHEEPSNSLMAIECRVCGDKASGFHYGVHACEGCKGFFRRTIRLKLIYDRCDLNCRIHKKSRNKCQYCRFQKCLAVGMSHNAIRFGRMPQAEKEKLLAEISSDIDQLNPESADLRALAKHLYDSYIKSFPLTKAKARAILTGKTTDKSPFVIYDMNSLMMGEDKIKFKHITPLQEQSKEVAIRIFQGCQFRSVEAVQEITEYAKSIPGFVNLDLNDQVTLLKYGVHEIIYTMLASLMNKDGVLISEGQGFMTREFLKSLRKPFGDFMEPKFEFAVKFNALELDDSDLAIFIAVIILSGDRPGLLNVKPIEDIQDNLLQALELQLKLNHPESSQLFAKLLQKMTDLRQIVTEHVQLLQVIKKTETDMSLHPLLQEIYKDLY
Chain of Aromatase (Homo sapiens) (P11511 whole entry, looked up): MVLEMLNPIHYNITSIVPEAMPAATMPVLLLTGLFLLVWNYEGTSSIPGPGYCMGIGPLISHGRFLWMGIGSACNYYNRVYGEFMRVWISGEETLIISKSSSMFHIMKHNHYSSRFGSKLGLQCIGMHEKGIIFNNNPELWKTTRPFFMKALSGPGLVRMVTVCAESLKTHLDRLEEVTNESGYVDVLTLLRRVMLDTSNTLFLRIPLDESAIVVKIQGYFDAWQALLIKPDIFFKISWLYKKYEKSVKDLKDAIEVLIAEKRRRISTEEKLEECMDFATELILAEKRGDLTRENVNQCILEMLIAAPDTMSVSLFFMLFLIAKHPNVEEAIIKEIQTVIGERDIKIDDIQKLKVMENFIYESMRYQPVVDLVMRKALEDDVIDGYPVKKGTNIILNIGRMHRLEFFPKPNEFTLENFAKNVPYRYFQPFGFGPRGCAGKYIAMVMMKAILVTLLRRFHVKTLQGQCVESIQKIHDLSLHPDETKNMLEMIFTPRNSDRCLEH
Chain of Aryl hydrocarbon receptor (Homo sapiens) (P35869 whole entry, looked up): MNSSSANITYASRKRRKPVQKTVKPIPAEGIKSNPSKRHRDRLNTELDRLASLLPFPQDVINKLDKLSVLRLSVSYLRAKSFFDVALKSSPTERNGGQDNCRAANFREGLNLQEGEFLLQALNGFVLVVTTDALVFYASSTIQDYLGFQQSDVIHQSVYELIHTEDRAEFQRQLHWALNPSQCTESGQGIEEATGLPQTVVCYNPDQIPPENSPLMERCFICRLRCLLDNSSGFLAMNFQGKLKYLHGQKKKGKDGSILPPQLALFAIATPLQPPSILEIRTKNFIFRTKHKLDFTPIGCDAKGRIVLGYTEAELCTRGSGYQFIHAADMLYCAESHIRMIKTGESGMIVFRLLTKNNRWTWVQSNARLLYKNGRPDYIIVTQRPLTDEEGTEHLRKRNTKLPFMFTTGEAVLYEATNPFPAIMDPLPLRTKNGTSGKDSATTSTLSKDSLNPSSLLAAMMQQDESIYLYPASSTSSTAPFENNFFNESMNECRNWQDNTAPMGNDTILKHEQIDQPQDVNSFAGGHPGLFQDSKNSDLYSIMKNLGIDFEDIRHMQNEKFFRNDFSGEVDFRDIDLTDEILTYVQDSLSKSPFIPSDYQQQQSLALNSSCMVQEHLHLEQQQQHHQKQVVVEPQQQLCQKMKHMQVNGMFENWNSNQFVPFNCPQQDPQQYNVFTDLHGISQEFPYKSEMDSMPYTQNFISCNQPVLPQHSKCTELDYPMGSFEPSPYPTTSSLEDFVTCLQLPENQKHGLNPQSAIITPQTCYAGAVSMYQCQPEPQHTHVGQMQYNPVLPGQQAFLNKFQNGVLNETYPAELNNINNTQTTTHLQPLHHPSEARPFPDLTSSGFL

Take `CO[Si](OC)(OC)c1ccccc1`: the Potency result in test [1], in [2], in test [3], in [4], in test [5] and in test [6] was “inactive” in each case. Further, the Potency entry in [7], in test [8], in test [9], in test [10], in [11] and in test [12] was “inactive” each time. The Potency entry in test [13], in test [14], in [15], in [16] and in [17] was “inactive” throughout.

Take `CC(C(O)c1ccc(O)cc1)N1CCC(Cc2ccccc2)CC1` (stereo not drawn): the Potency in test [1] is 23.7 µM (active). In addition, the Potency entry in [2], in test [3], in test [4], in test [5], in test [6] and in [9] was “inactive” in each case. Moreover, the Potency entry in test [10], in [11], in test [12], in test [13], in test [18] and in test [14] was “inactive” throughout. Moreover, the Potency result in test [19], in test [15], in [20], in test [16] and in test [17] was “inactive” throughout.

As for `C=C(C)C1CC=C(C)C(OC(C)=O)C1` (stereo not drawn), the Potency result in test [1], in test [2], in [3], in test [4], in test [5] and in test [6] was “inactive” each time. Also, the Potency entry in test [7], in [8], in test [9], in test [10], in [11] and in test [12] was “inactive” throughout. Also, the Potency entry in test [13], in test [14], in test [19], in [15], in test [20] and in [16] was “inactive” throughout. Besides, the Potency result in [17] was “inactive”.

For `COc1ccc(Cc2cnc(N)nc2N)cc1OC`, the Potency entry in test [1], in [2], in test [3], in test [4], in [5] and in [6] was “inactive” throughout. Further, the Potency result in [7], in test [8], in test [9], in test [10], in test [11] and in test [12] was “inactive” each time. Also, the Potency result in [13], in test [14], in test [19], in test [15], in test [20] and in test [16] was “inactive” each time. Moreover, the Potency entry in test [17] is “inactive”.

`CC(C)(O)CCC(C)(C)O`: the Potency entry in test [1], in [2], in [3], in test [4], in test [5] and in [6] was “inactive” in each case. For the same compound, the Potency entry in [7], in test [8], in test [9], in test [10], in test [11] and in [12] was “inactive” each time. For the same compound, the Potency entry in [13], in test [14], in [19], in test [15], in [20] and in test [16] was “inactive” throughout. The Potency result in [17] was “inactive”.

Consider `CCCCOCCOC(=O)c1ccccc1C(=O)OCCOCCCC`, for which the Potency in test [1] was 30 µM (active); in [17], 47.9 µM (active) and inactive. The Potency entry in [2], in [3], in [4], in test [5], in test [6] and in [7] was “inactive” in each case. The Potency result in [8], in [9], in test [10], in test [12], in [13] and in test [18] was “inactive” each time. The Potency entry in test [14], in test [19], in [15] and in test [20] was “inactive” each time.

Turning to `CCN(CC)C(=O)Nc1ccc(OCC(O)CNC(C)(C)C)c(C(C)=O)c1` (stereo not drawn), the Potency result in test [1], in test [2], in [3], in test [4], in test [5] and in [6] was “inactive” each time. Further, the Potency result in [7], in test [8], in [9], in test [10], in [11] and in [12] was “inactive” throughout. Further, the Potency entry in test [13], in [14], in test [19], in test [15], in [20] and in test [16] was “inactive” each time. The Potency entry in test [17] is “inactive”.

Take `CC(C)CCOC(=O)c1ccc(N(C)C)cc1`: the Potency result in test [1], in test [2], in test [3], in test [4], in [5] and in [8] was “inactive” each time. Moreover, the Potency entry in test [9], in test [10], in [12], in test [13], in [14] and in test [19] was “inactive” throughout. Moreover, the Potency entry in test [15], in test [20], in [16] and in [17] was “inactive” in each case. Further, in test [6], the Potency was 11.9 µM (active).

`Cc1cccc(O)c1C`: the Potency entry in [1], in test [2], in test [3], in [4], in test [5] and in test [6] was “inactive” throughout. For the same compound, the Potency entry in [7], in test [8], in test [9], in [10], in test [11] and in test [12] was “inactive” each time. In addition, the Potency result in test [13], in test [18], in [14], in test [19], in test [15] and in test [20] was “inactive” each time. Moreover, the Potency entry in [16] and in [17] was “inactive” throughout.

With `Oc1ccc(Cl)cc1Cc1cc(Cl)ccc1O`, the Potency in test [1] was 7.5 µM (active) and 3.12 µM (active) and 5.45 µM (active); in test [4] it was 49.9 µM (active) and 38.9 µM (active); in [7], 33.5 µM (active); in test [9], 29.8 µM (active) and 30.6 µM (active); in test [14] it was 11.2 µM (active) and 3.89 µM (active) and 16.8 µM (active); in [15], 27.8 µM (active) and 54.5 µM (active). Moreover, the Potency is 22.3 µM (active) and inactive in [20]; 44.4 µM (active) and 30.9 µM (active) and 29.8 µM (active) in test [17]. Also, the Potency entry in test [2], in test [3], in test [5], in [8], in test [11] and in test [12] was “inactive” each time. For the same compound, the Potency result in test [13] was “inactive”.

For `NC(N)=Nc1nc(CSCC/C(N)=N/S(N)(=O)=O)cs1`, the Potency result in [1], in test [2], in [3], in test [4], in [5] and in test [6] was “inactive” each time. For the same compound, the Potency entry in test [7], in test [8], in [9], in test [10], in test [12] and in test [13] was “inactive” each time. Besides, the Potency result in [14], in test [19], in [15], in [20], in test [16] and in [17] was “inactive” each time.

Turning to `O=C(OCc1ccccc1)c1ccc(O)cc1`, the Potency result in test [1], in [2], in test [3], in test [4], in test [8] and in [9] was “inactive” each time. For the same compound, the Potency result in test [10], in test [11], in [12], in [13], in test [14] and in test [19] was “inactive” in each case. Besides, the Potency entry in test [15], in [20], in test [16] and in test [17] was “inactive” throughout. In addition, the Potency was 54.9 µM [inconclusive] (active) in test [5]; 10.6 µM (active) and 12.2 µM (active) in test [6]; 43.6 µM (active) in [18].

The values above are taken from PubChem BioAssay (Tox21).
